Hits are enriched below; roughly 3.5% of the tested compounds scored in any of these assays.
MITF inh: blocks human microphthalmia-associated transcription factor. AlphaScreen MITF homodimerization, bead proximity signal. inhibition, % at 2.6 µM. 0.91% of 650,000 active. AID 1259374; in the data active = inhibition above about 50%;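 also: 0% = vehicle wells with protein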
Target sequence (O75030 whole entry, looked up): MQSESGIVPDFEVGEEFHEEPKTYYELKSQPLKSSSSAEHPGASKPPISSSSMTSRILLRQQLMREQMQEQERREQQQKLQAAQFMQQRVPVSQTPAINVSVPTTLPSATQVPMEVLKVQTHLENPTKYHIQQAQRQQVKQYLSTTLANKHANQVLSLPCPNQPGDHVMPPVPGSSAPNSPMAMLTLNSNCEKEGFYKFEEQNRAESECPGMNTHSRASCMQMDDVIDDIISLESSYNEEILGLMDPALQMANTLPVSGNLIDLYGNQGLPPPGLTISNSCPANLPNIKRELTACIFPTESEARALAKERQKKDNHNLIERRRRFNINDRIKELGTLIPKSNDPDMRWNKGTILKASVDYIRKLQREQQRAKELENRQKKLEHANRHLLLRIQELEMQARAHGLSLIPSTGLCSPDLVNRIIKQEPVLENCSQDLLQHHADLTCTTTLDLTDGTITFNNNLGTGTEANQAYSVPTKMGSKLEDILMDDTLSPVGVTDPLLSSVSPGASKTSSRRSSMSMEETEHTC
TEAD-YAP block: TEAD-YAP interaction inhibition | HEK-TIYL cells, TEAD-Gal4/YAP UAS-luciferase luminescence | 1.4% of 640,000 active | inhibition, % at 9.12 µM; in the data active = inhibition above about 32%;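 also: 0% = median of test compound wells and 100% = reference inhibitor wells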
GPR151 ag: human GPR151 activation; Q8TDV0; PathHunter beta-arrestin GPR151 cells, luminescence; activation, % at 11.2 µM; 1% of 650,000 active; AID 1508602; in the data active = activation above about 4.9%;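 also: 0% = median of compound wells and 100% = cells with positive control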
FBW7 act: human FBW7 E3 ligase activation, primary screen. Q969H0. AlphaScreen FBW7–phospho-cyclin E peptide binding, activator screen. normalized activity (activation), % at 26.1 µM. 0.13% of 650,000 active. AID 1259310; in the data active = normalized activity above about 1.9%;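 also: purified mutant Fbw7 with reduced substrate affinity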
An asterisk follows results filed as active.

SMILES	MITF inh	TEAD-YAP block	GPR151 ag	FBW7 act
COC(=O)c1ccc(C2Nc3ccc4ncccc4c3C3=C2C(=O)CCC3)cc1OC (stereo unspecified)	6	59*	-1	1
COc1cc(Br)cc(/C=N/NC(=O)c2ccc(C)nc2)c1O	64*	28	0	-1
O=C1OC(c2ccc(Cl)cc2)=C/C1=C\c1ccco1	53*	-9	0	0
CC1(C)Cc2c(sc3c2c2nnnn2c2nnnn32)CO1	2	7	1	0
CCOC(=O)c1ccccc1NC(=O)CSc1n[nH]c(N)n1	1	7	0	0
CC1=CC(C)(C)N(S(C)(=O)=O)c2ccc(OS(C)(=O)=O)cc21	7	1	1	0
Cc1ccc(-c2ocnc2C(=O)Nc2nnc(-c3ccco3)s2)cc1	-4	-34	0	0
COc1cc(C(=O)N2CCN(C3CCCC3)CC2)cc(OC)c1OC	-1	1	1	0
O=C(NCCOc1ccccc1F)c1ccc2ccccc2n1	-5	58*	-3	0
Cc1nc(-c2ccc(NC(=O)c3cc4cc(Br)cc(Br)c4oc3=O)cc2)cs1	0	4	0	1
COc1ccc2c(c1)CC(c1cnc3ccc(-c4cn[nH]c4)cc3n1)CO2 (stereo unspecified)	11	33*	0	1
COc1ccc(C(=O)N2CCN(Cc3cc(OC)c(O)c(OC)c3)CC2)cc1OC	37	2	1	0
O=S(=O)(c1ccc(-c2csc(=Nc3ccc(F)cc3)n2CCO)cc1)N1CCCC1	44	47*	1	0
Cc1nc2c(ccc3nc(NC(=O)c4ccc(Cl)cc4)sc32)s1	-1	-26	1	0
CC(C)(C)c1ccc(OCCCN2C(=O)C(=O)c3ccccc32)cc1	12	6	-1	0
c1ccc(-c2cc(N3CCC4(CC3)OCCO4)nc(-c3ccccn3)n2)cc1	1	43*	1	0
Cc1cc(OCCCN2CCNCC2)ccc1[N+](=O)[O-]	35	0	3	0
O=C(NNc1nc2ccccc2s1)Nc1ccccc1	-2	-36	-1	0
O=C1C2CC(Br)C(Br)CC2C(=O)N1c1cccc2ccccc12 (stereo unspecified)	15	-4	0	0
C=CCn1c(O)c(C2=c3cc(I)ccc3=NC2=O)sc1=S	9	2	-2	1
CC(C(=O)OCc1ccc(F)cc1)N1C(=O)C(=O)c2cc(Br)ccc21 (stereo unspecified)	53*	0	1	0
CCOC(=O)c1cc2sc(Br)cc2n1CC(=O)N(C)C	-12	34*	1	0
Cc1ccc(-c2cccc3cnc(Nc4cccc(C(=O)N5CCOCC5)c4)nc23)cn1	40	32*	-1	1
COc1ccc(OCC(=O)Nc2nccs2)cc1	2	68*	-7	0
Nc1ccc(-c2nc3cc4ccccc4cc3[nH]2)cc1	-1	35*	0	0
SMILES	MITF inh	TEAD-YAP block	GPR151 ag	FBW7 act
Cc1ccc(/C=C/C(=O)NCCNC(=O)/C=C/c2ccc(C)o2)o1	35	5	-1	0
O=C(COc1ccc(Cl)cc1Cl)N/N=C/c1cc([N+](=O)[O-])ccc1F	8	2	1	0
O=C(Nc1ccc(-c2ncnc3[nH]ccc23)cc1)C1COc2ccccc2O1 (stereo unspecified)	23	52*	-1	1
S=C(NNc1nc(N2CCCC2)nc(N2CCCC2)n1)NC1CCCCC1	-11	39*	0	0
CC1CN(C(=O)CCC(=O)NC(C)C23CC4CC(CC(C4)C2)C3)c2ccccc2O1 (stereo unspecified)	8	-10	-1	1
O=C(NCc1ccccc1)NCc1nc(-c2cccnc2)n[nH]1	2	-4	-1	0
CC(C)C1O/C(=N\C(=O)Nc2ccc(Cl)c(Cl)c2)NC1=O (stereo unspecified)	-3	-3	-1	0
CN(c1ccc(C(=O)Nc2ccccc2)cc1)S(=O)(=O)c1ccccc1	-10	-15	0	0
COc1ccc2c(c1)C(C)CC(C)(C)N2C(=O)CSc1ncccn1 (stereo unspecified)	2	-2	1	0
O=C(Cc1ccc([N+](=O)[O-])cc1)Nc1cccc(-c2nnc(-c3ccccc3)o2)c1	5	-5	-1	1
Cc1cnc(CNc2cc(-c3ccccc3F)nc(-c3ccccn3)n2)nc1	24	33*	2	-1
COc1ccccc1Nc1nc(Cl)cc(N)c1[N+](=O)[O-]	15	-2	3	0
CC[n+]1c(/C=C2\Sc3ccccc3N2CCO)ccc2cc(OC)ccc21	3	70*	2	-1
Cc1cc(C(=O)COC(=O)c2cccnc2Cl)c(C)n1Cc1cccs1	5	47*	0	0
CN1CCCN(C(=O)C2CC23CCN(Cc2nc(-c4ccccc4)cs2)CC3)CC1 (stereo unspecified)	6	3	0	0
NC(=O)CSc1nnnn1-c1ccccc1F	4	12	-2	2.4*
Cc1cccc(-n2ncc3c(N(C)C4CCCCC4)ncnc32)c1	-17	97*	1	0
COC(CNC(=O)c1ccc2c(c1)N=C(C)c1cc(Cl)ccc1S2)OC	-1	38*	1	0
Cc1ccc(C(=O)N2CCCC(CCC(=O)N3CCN(c4ccccn4)CC3)C2)cc1C (stereo unspecified)	4	3	-1	3.6*
COc1cc(OC)c(NC(=O)Cc2ccccc2)cc1Cl	6	8	1	0
COc1ccccc1OCC(=O)Nc1ccccc1C(=O)O	-7	-57	-4	0
COc1ccc(-c2nc(NCCCN3CCCC3=O)c3ncn(-c4ccsc4)c3n2)cc1	-18	58*	-1	0
Fc1ccc(C2=CC(c3ccccc3Cl)n3nnnc3N2)cc1 (stereo unspecified)	-19	1	0	0
Nc1nc(Nc2cnccn2)nc2c1ncn2-c1ccsc1	13	43*	-2	0
COc1ccc(-n2nnnc2-c2cccc(OC)c2)cc1	10	58*	3	0
SMILES	MITF inh	TEAD-YAP block	GPR151 ag	FBW7 act
CC(C)(C)Nc1ncnc2c1cnn2-c1ccccc1	3	45*	-1	0
NC(=O)c1ccccc1Nc1cc(NC(=O)Cc2ccc3ccccc3c2)ncc1C(F)(F)F	2	93*	-2	0
O=C(Cc1ccc([N+](=O)[O-])cc1)NN=C1CCCCC1	11	-3	-1	0
CCOCC(=O)Nc1cc([N+](=O)[O-])ccc1OC	8	4	1	0
COc1cccc(OC)c1C(=O)Nc1ccc([N+](=O)[O-])cn1	10	5	0	0
COc1cc(SC)ccc1C(=O)Nc1ccc2c(c1)oc1ccccc12	2	1	-1	0
O=C(NNc1ccccc1I)C(O)(c1ccccc1)c1ccccc1	2	-7	2	0
O=S(=O)(NNC(=S)NCC1CCCO1)c1cc(Cl)ccc1Cl (stereo unspecified)	6	3	-1	0
Cc1cccn2c(=O)c3cc(C(=O)Nc4ccc(S(N)(=O)=O)cc4)n(C)c3nc12	1	-3	0	0
COc1cc(C)c(/C=C2/C(=O)NC(=O)N(Cc3ccco3)C2=O)cc1C(C)C	69*	-5	0	0
